Values without a mark were called inactive. The rule behind the calls is not given here.
B1: design_613_5efed0bc-64ba-423b-b3f9-a246574e49bb_418_dldesign_0_cycle1_af2pred (protein)
chain: AGAEAAAHLNAAFASLSKGLISTDPAEAQKYFDEAKAHLDKARALAAKDPAVAAEVQAAVDKITDLLEGGKAAR
B2: design_613_5efed0bc-64ba-423b-b3f9-a246574e49bb_898_dldesign_0_cycle1_af2pred (protein)
chain: GEEEERLRREGERIVEEARRLAEEAVAAIKAAAPDVAKATAILIDYLKRIDELVKRAAPYPEAAAEVAELGNRASAQGIRYIMAAA
B3: design_612_bdadb936-3f14-48ad-830f-718e38d81c30_973_dldesign_0_cycle1_af2pred (protein)
chain: GAATALAILKANLAAQVKAAAAGVGAKAAAETAKVLADSAAGIAKADPAVAAEAEKLAAEAKAASKEFAAKAEAAAAA
B4: design_613_5efed0bc-64ba-423b-b3f9-a246574e49bb_150_dldesign_0_cycle1_af2pred (protein)
chain: GEKEKAVKEAKEAAEETEKVAKEAIKAAKAAGNEAAAKMAEALAKNAKKALEEAKKGTLEEAKKNLKYIESNLKNAKLILEGQ
B5: design_612_bdadb936-3f14-48ad-830f-718e38d81c30_1696_dldesign_0_cycle1_af2pred (protein)
chain: SAEILAAQAKALELMKEAAKYNRKAGGKTAELALEAAKYATKAISYFATGEKKAEGEEEYKKAEEKLKEVKKKAA
B6: design_612_bdadb936-3f14-48ad-830f-718e38d81c30_1961_dldesign_0_cycle1_af2pred (protein)
chain: MERLEKIEKRIEEIEKVVEEAEKKVKEGTITGEDALRLNKALAEARRIAEEAAKLDPELAKRAQAVAERASRVLVEGNKLLVA
B7: design_612_bdadb936-3f14-48ad-830f-718e38d81c30_380_dldesign_0_cycle1_af2pred (protein)
chain: SQALQTQMLIANARNLAKNAEELLKKGDVEKAEKAVEALEKLAKIAGEASPEAGKEAGKLAEEARKKVEEFKK
B8: design_612_bdadb936-3f14-48ad-830f-718e38d81c30_2023_dldesign_0_cycle1_af2pred (protein)
chain: AEAETLGSLARGAISFLRTAAAYLRRKAAAAADPATAATLNAYADRLEALAEAAAKAVEEGKYEEAVALAEEGVALALEGAAAAA
B9: design_612_bdadb936-3f14-48ad-830f-718e38d81c30_1410_dldesign_0_cycle1_af2pred (protein)
chain: MEEIRALAEEALATAEAELATMRAAQEAGDVGTAVDALRVLFRTANEAIRRLRELGGPEEYIERLEAARREAQAILAATARRAIAQA
B10: design_612_bdadb936-3f14-48ad-830f-718e38d81c30_1747_dldesign_0_cycle1_af2pred (protein)
chain: SAADVAAATQKALKKQAEKLLELAKEAAAKDKEEAKKYAKAAKKLAELMVLAGEQAGTGAEAKKEAEKIKKEVEKVVKEA
B11: design_613_5efed0bc-64ba-423b-b3f9-a246574e49bb_896_dldesign_0_cycle1_af2pred (protein)
chain: AQAEAARQAAVDALAKSGEAAVKAMKEDPERASKRASGAIANLRLLGDEETAEKVAKKLLEEAKKLGEEAYEIAKKEVEKAKENVEA
B12: design_612_bdadb936-3f14-48ad-830f-718e38d81c30_557_dldesign_0_cycle1_af2pred (protein)
chain: MDQAVADRTAEALAKHAKRLLEEGLKLAKEGDLEEAKKKVEAAKQVAEVLKNLGSPKAAELGEKMLEEAKKALEEIKKR
B13: design_612_bdadb936-3f14-48ad-830f-718e38d81c30_715_dldesign_0_cycle1_af2pred (protein)
chain: IEQLAALARASYRAVRVAAENLAAGRLTPEQLKAAAQLAEGTEKLAKETAAAYNADPATKEKAAEFEELARFAKEVRDAARAAL
B14: design_612_bdadb936-3f14-48ad-830f-718e38d81c30_1730_dldesign_0_cycle1_af2pred (protein)
chain: AAAAAVAKVKAAKEKAKELLEEARKLAKEDPEKAGEVLNKALTYVSKVAAQAAKDGPEAAAAAAKVLGEVLDEVAEIEKLRKEIAA
B15: design_612_bdadb936-3f14-48ad-830f-718e38d81c30_1832_dldesign_0_cycle1_af2pred (protein)
chain: MEKAKELVKKIKELARKIKELAERLKADPSTAEQDLKEVNEALSEALELQKKVAEIGSPEDAEEANKELGKAQRAALEAHRAAAELA
B16: design_612_bdadb936-3f14-48ad-830f-718e38d81c30_331_dldesign_0_cycle1_af2pred (protein)
chain: GKKAQAIALIDEATALLIAAQAADAETGAKLTAEAVKLLSEAIELAAELNGRAAGLIGRLLALGAAGTISPERLKELAAAAKAEIEAA
B17: design_612_bdadb936-3f14-48ad-830f-718e38d81c30_773_dldesign_0_cycle1_af2pred (protein)
chain: SAAAEAQQRLNELLGRLTAATEAGAAVDPALASALAGKAFTELSKAHQYLLAGDVDAAQAELDKAEKLVKELEAAAAAAAAAAA
B18: design_612_bdadb936-3f14-48ad-830f-718e38d81c30_2117_dldesign_0_cycle1_af2pred (protein)
chain: EEERAAAVNAAMQAIIALQQAGQALEASGDPAAKAKGKEAYAKAGEYQKLLKEYNDDVEKVKEIAKDAAAAAAEYAAAVKKAQAA
B19: design_612_bdadb936-3f14-48ad-830f-718e38d81c30_642_dldesign_0_cycle1_af2pred (protein)
chain: MREEARALLERAREALARARALAEAGGDGGEAVSLMVEALEAASRALRLARELGDEELAEEAERLLAEIRRATAAITQAVIDRA
B20: design_612_bdadb936-3f14-48ad-830f-718e38d81c30_1931_dldesign_0_cycle1_af2pred (protein)
chain: SMEELEKKREEAEKGLEEIKELAKKAAEGAKDPATAAATMAEALEKLEEYKETIELAKEVGEELAEKVRAAVNELLANVARAGAVAAA
B21: design_612_bdadb936-3f14-48ad-830f-718e38d81c30_1687_dldesign_0_cycle1_af2pred (protein)
chain: MELVKRAREILERAERAETVEELRRVLAEAARLAGEAARAAIADPATAAAANEALAIALEAMRVATERARAAR
B22: design_612_bdadb936-3f14-48ad-830f-718e38d81c30_1324_dldesign_0_cycle1_af2pred (protein)
chain: AFAAAIAALTAAAAATTPALATQLNAVKTAVTNTAKNAQAAPPEVKAATAAKWAEIAQGAVDAALAAAAA
B23: design_612_bdadb936-3f14-48ad-830f-718e38d81c30_608_dldesign_0_cycle1_af2pred (protein)
chain: AALVAQAAADLEAIGARYPALKPAADRALTLTPGLRLLAANTARNALPGSEEEIVEALRRMVEALEAEQARLDAA
B24: design_612_bdadb936-3f14-48ad-830f-718e38d81c30_1181_dldesign_0_cycle1_af2pred (protein)
chain: MMEEIKKLTEKGEELLKKGKELAKEGTAEAANKALAYYVEAAEYYEKALRLAKEAGAEEEFIKELEKKLQEAFANANAAAKAAIALTA
B25: design_612_bdadb936-3f14-48ad-830f-718e38d81c30_1230_dldesign_0_cycle1_af2pred (protein)
chain: AAAAAVATAAADAMYKQAKKQAEEAFKAAKENPEEGKKLAESALKNFELAATLYAQAGDEAKAKAVLEEGKEKYEEIMKKIKEAE
B26: design_612_bdadb936-3f14-48ad-830f-718e38d81c30_271_dldesign_0_cycle1_af2pred (protein)
chain: AARAEALAAEGEALIEQALSDATLSEEERKALLNQAAHKFVAAAGALVADRGPAAQAEITALLSKAVEAKALAEA
B27: design_613_5efed0bc-64ba-423b-b3f9-a246574e49bb_341_dldesign_0_cycle1_af2pred (protein)
chain: SEMIEKIKELGEEAKKIGKEGLAGTPEEMLKAAEKLRELMKEISRLAAEAMKESPEVEEIALAGGEALSIAAEEIAKLQAAAAAA
B28: design_612_bdadb936-3f14-48ad-830f-718e38d81c30_2140_dldesign_0_cycle1_af2pred (protein)
chain: DAAAAALAAAHIAKLNAIAKEGIEAAKKGDPEANAEKAVAKINAAASAAVKEMTALGANGSYITQVLQAAAEAIKKVREAAKKAK
B29: design_613_5efed0bc-64ba-423b-b3f9-a246574e49bb_395_dldesign_0_cycle1_af2pred (protein)
chain: SKTAEDGIKFIKELTEIAKAAAAAGQPKSVVETIRKTLEHATKVFAAAAAEDNPEYAEKVKKAGEEALKEADKAIAA
B30: design_612_bdadb936-3f14-48ad-830f-718e38d81c30_1207_dldesign_0_cycle1_af2pred (protein)
chain: GAELLAKKAQELYKKAEELAKKAPESVEAAKKAQEYAQQSIATVAELFEKFPEAPQELKASLARIAAQAAKYYLDAQKLIKAA
B31: design_612_bdadb936-3f14-48ad-830f-718e38d81c30_2254_dldesign_0_cycle1_af2pred (protein)
chain: GAAEAEEAARREEAKKLAEEYLKKVEEAAKESTGKAVEVMVKGVKELLEIGDKETANALAQEATRIISAAVRA
B32: design_613_5efed0bc-64ba-423b-b3f9-a246574e49bb_35_dldesign_0_cycle1_af2pred (protein)
chain: DQARADALIAAVDAAVAAAEAALAEDPELGLAKGAEASALIVEALKASAELSPAERARLAAALNAATARLLKVQAAAREQLA
B33: design_612_bdadb936-3f14-48ad-830f-718e38d81c30_262_dldesign_0_cycle1_af2pred (protein)
chain: AKERVKELAKEIEKLAKEAPPEVAKHLKKAAEALKKGVEEGPGAMAEAVVTLAEAAAEAYKLDPEVGERLRRIAAEVARLAIEYQA
B34: design_612_bdadb936-3f14-48ad-830f-718e38d81c30_1983_dldesign_0_cycle1_af2pred (protein)
chain: EEKVREEAKEAIEKAKEAVEKLKEAAKADPRLAVAAKAATAALEKAKELLEENPESALKLAKTTLDLAEATLAAAA
B35: design_613_5efed0bc-64ba-423b-b3f9-a246574e49bb_260_dldesign_0_cycle1_af2pred (protein)
chain: AAAVGEGSKLVIEGIKALAEAAQRVAFDPEIQAKLMAQAAKATRALVQGAADPATALELAKKALEEAKKAVKEAEKVLA
B36: design_612_bdadb936-3f14-48ad-830f-718e38d81c30_501_dldesign_0_cycle1_af2pred (protein)
chain: DLLAKQKELSEKYERVAEIGEEARKLVGEEAAELSLKALTYYTKAMAAYAAGEATAAEAEKYEKKGEEYEKKLKELKEKELKK
B37: design_613_5efed0bc-64ba-423b-b3f9-a246574e49bb_304_dldesign_0_cycle1_af2pred (protein)
chain: AEAAKAAAVALAAAMLALADALAKAGDFGTALAIATLGARIVDTVVGPEAGAAFQAQRDAVISSNARAAIAAA
B38: design_612_bdadb936-3f14-48ad-830f-718e38d81c30_1240_dldesign_0_cycle1_af2pred (protein)
chain: GEEEERDERARELVEKGREEAEKYIAAGKVGEAAGVVVEKAAEAHRVAVSPEVKAEINRELAAQIRRIMEAIA

Target: CD276, Q5ZPR3
Sequence (Q5ZPR3 whole entry): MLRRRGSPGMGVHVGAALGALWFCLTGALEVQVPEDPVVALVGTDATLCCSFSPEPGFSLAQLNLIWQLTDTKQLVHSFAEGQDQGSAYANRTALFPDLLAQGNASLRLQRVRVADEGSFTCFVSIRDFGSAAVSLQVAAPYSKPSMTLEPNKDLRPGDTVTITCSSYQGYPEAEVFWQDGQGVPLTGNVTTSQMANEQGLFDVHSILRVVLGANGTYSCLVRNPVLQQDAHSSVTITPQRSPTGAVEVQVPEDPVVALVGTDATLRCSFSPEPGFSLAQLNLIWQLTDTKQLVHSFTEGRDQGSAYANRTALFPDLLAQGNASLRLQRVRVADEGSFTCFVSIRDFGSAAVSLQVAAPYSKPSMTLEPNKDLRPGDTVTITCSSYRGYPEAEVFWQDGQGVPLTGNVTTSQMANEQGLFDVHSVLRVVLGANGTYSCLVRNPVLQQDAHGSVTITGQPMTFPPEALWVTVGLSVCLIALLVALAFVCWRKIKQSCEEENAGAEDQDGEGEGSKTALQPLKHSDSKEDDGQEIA

Row | Binder | binding in a display sort
1 | B1 | not found
2 | B2 | not found
3 | B3 | not found
4 | B4 | not found
5 | B5 | not found
6 | B6 | not found
7 | B7 | not found
8 | B8 | not found
9 | B9 | binds (active)
10 | B10 | not found
11 | B11 | not found
12 | B12 | not found
13 | B13 | not found
14 | B14 | not found
15 | B15 | not found
16 | B16 | not found
17 | B17 | not found
18 | B18 | not found
19 | B19 | not found

Row | Binder | binding in a display sort
20 | B20 | not found
21 | B21 | not found
22 | B22 | not found
23 | B23 | not found
24 | B24 | not found
25 | B25 | not found
26 | B26 | not found
27 | B27 | not found
28 | B28 | not found
29 | B29 | not found
30 | B30 | not found
31 | B31 | not found
32 | B32 | not found
33 | B33 | not found
34 | B34 | not found
35 | B35 | not found
36 | B36 | not found
37 | B37 | not found
38 | B38 | not found

Source: publication PMC13494018
